Nine compounds from PubChem BioAssay can be followed below.

The source made the active and inactive calls.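 The calls were made as follows, unless noted: active = inhibition above 20% together with a positive visual image hit; inconclusive = visual image hit but inhibition not above 20%; inactive = no visual image hit.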

The nature of assay [1]: inhibitors of TNFa-induced NFkB p65 translocation, primary screen, imaging, HUVEC, MLSMR starter and 10KST1 sets (AID 438).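 Also: compound added about 3h40 before a 20 min TNFalpha stimulation.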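 As to inhibition: signal is the nuclear over cytoplasmic p65 intensity ratio per well.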 To be noted: HUVEC TNFa-induced p65 nuclear translocation; cell count: measured here: nuclei count (cytotoxicity indicator), at 2.08 µM; inhibition: at 2 µM, stronger effect = higher value, 0% TNFa-plus-vehicle, 100% no-TNFa wells.
Assay [2] is described as follows: inhibitors of mutant huntingtin aggregation, primary screen, imaging, exon1htt(103Q)mCFP cells, high-content imaging (AID 483;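 active = visual image review flags a hit and inhibition of aggregation exceeds 20%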;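 also: compound exposure lasted 3 days before fixation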;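 as to nuclei count: percent of the per-plate median nuclei count of sample wells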). To be noted: exon1htt(103Q)mCFP cell line, aggregate imaging, at 2 µM; inhibition of aggregation: stronger effect = higher value; nuclei count: measured here: cell count, toxicity.
Assay [3] in a line: inhibitors of E-selectin induction by TNFa, primary screen, imaging, HUVEC, immunofluorescence, MLSMR starter and 10KST1 sets (AID 487;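 active = visually confirmed hit in the image check and inhibition above 20%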;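 as to inhibition: signal is fraction of cell area covered by stained E-selectin grains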;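 as to nuclei count: 100% = median nuclei count of all wells on the same plate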). To be noted: HUVEC TNFalpha-induced E-selectin immunofluorescence imaging, at 2 µM; inhibition: stronger effect = higher value; nuclei count: measured here: cell number, toxicity.
Assay [4] has as its target Voltage-gated potassium channel subunit beta-2 (Rattus norvegicus) (UniProt P62483). Description: KvBeta enzyme negative modulators, primary screen, biochemical, NADPH fluorescence (AID 622;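 active = fluorescence slope higher than the sample average by over 3 SD, cut at about -0.22 in these data, passing the limit was not always enough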;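 also: slope of raw intensity against log time taken from 70 to 1610 s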). To be noted: recombinant KvBeta, 4-cyanobenzaldehyde reduction, at 10 µM, stronger effect = higher value.
The target is the same in assay [5]. Description: KvBeta positive modulators, primary screen, biochemical, NADPH fluorescence (AID 623;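 active = NADPH fluorescence slope more negative than the mean of all samples by about 3 SD, 99.7% confidence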;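 also: fluorescence intensity change per second fitted from 20 to 320 s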). To be noted: Recombinant KvBeta, NADPH fluorescence decrease slope, 10 min; at 10 µM; stronger effect = lower value.
Assay [6] concerns the target Alpha-2C adrenergic receptor (Homo sapiens) (UniProt P18825). Description: modulators of alpha2C/GIRK thallium flux, primary screen, cell-based, HEK293 alpha2C/GIRK1/2 (AID 624;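 active = fluorescence slope after compound addition differing from the mean of all screened samples at 99.7% confidence, in either direction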;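 also: slope of fluorescence ratio to pre-addition baseline per second over 15 to 24 s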). To be noted: thallium flux BTC fluorescence, at 10 µM, actives lie on both sides.
A short description of assay [7]: inhibitors of Sendai virus-induced IRF3 signaling, primary screen, TLR/RLR signaling modifier project, cell-based, Sendai virus stimulus, luciferase, 10K MLSCN set (AID 602276;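 active = inhibition at or above 50% at 10 µM; inactive = inhibition below 50%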;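 also: firefly luciferase from ISG56 promoter only with Renilla not read in this screen; 0% = Sendai virus plus DMSO and 100% = medium plus DMSO without virus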). To be noted: HEK293 RL24 IRF3 luciferase reporter, at 10 µM, stronger effect = higher value. (In general: In a reporter assay the amount or activity of a reporter protein is the signal.)
Assay [8] in a line: inhibitors of poly I:C-induced TLR3 signaling, primary screen, cell-based, poly I:C stimulus, luciferase, 10K MLSCN set (AID 602277;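 active = inhibition of the reporter signal at or above 50%; inactive = inhibition below 50%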). To be noted: HEK293-TLR3 RL24 IRF3 luciferase reporter, at 10 µM, stronger effect = higher value.

One may read the inhibition as the drop in the measured response relative to a control, in per cent.

Alpha-2C adrenergic receptor (Homo sapiens), sequence (P18825 whole entry, looked up): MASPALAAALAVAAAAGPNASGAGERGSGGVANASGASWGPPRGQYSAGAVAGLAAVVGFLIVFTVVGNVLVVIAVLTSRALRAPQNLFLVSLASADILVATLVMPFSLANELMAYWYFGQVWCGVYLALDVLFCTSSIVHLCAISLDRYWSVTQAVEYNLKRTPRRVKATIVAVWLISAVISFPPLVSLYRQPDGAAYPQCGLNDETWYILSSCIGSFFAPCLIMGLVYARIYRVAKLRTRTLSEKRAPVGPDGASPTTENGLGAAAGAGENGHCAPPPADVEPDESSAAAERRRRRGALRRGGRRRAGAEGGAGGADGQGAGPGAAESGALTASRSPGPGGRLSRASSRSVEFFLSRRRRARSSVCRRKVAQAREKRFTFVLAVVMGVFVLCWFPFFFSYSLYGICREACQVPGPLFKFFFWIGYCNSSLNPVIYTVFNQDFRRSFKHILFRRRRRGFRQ
Voltage-gated potassium channel subunit beta-2 (Rattus norvegicus), sequence (P62483 whole entry, looked up): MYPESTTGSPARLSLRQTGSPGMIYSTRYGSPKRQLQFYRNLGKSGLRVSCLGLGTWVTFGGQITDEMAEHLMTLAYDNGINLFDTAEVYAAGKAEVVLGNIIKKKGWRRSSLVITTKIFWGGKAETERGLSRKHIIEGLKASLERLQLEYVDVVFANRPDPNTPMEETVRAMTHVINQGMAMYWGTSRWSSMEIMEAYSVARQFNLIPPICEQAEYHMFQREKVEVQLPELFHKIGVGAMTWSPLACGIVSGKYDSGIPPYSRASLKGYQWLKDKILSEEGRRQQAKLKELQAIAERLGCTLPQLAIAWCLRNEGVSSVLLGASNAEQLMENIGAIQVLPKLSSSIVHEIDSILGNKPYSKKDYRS

In the case of `COC(=O)Cn1c(CN2CCN(c3ccccc3F)CC2)nc2c1c(=O)n(C)c(=O)n2C`, the cell count in assay [1] turned out to be 633. Also, the inhibition is -1.4% (inactive) in assay [1], 7.8% (inactive) in assay [3], 7.96% (inactive) in assay [7] and 19.6% (inactive) in assay [8]. Moreover, in assay [2], the inhibition of aggregation was -18.2% (inactive). Also, the nuclei count in assay [2] was found to be 90.2%; in assay [3], 87.6%. For the same compound, in assay [4], the fluorescence slope was -0.555 (inactive). In addition, the NADPH fluorescence slope in assay [5] was -3.8e-05 (inactive). Moreover, the slope in assay [6] was 0.0082 (inactive).
As to `Cc1noc(C)c1CSc1nc2cc(S(=O)(=O)N3CCOCC3)ccc2o1`, the cell count in assay [1] was 515. For the same compound, the inhibition in assay [1] was -12.1% (inactive); in assay [3], -52% (inactive); in assay [7], 16.1% (inactive); in assay [8], 19.5% (inactive). Moreover, the inhibition of aggregation in assay [2] was -33.5% (inactive). Besides, the nuclei count was 135% in assay [2] and 118% in assay [3]. Also, the fluorescence slope in assay [4] was -0.478 (inactive). In addition, the NADPH fluorescence slope in assay [5] was -0.000262 (inactive). The slope in assay [6] was 0.00432 (inactive).
Regarding `CCOc1ccc(NC(=O)C2CC(=O)N(C(C)C)C2)cc1` (centres undefined), the cell count in assay [1] was determined as 346. Moreover, the inhibition is -0.5% (inactive) in assay [1], -32.2% (inactive) in assay [3], 11% (inactive) in assay [7] and 12.4% (inactive) in assay [8]. Further, the inhibition of aggregation in assay [2] is 11.8% (inactive). The nuclei count in assay [2] was found to be 91.8%; in assay [3], 96.8%. Further, the fluorescence slope in assay [4] is -0.623 (inactive). In addition, the NADPH fluorescence slope in assay [5] is 4.4e-05 (inactive). The slope in assay [6] is 0.00445 (inactive).
In the case of `COc1ccc(Br)cc1CNC(=O)C1CCCN(S(C)(=O)=O)C1` (centres undefined), the cell count in assay [1] worked out at 949. For the same compound, the inhibition in assay [1] was -7.5% (inactive); in assay [3], -129% (inactive); in assay [7], 5.73% (inactive); in assay [8] it was 33.6% (inactive). The inhibition of aggregation in assay [2] is -7.3% (inactive). Also, the nuclei count in assay [2] was 114%; in assay [3] it was 113%. The fluorescence slope in assay [4] is -0.362 (inactive). In assay [5], the NADPH fluorescence slope is -5.7e-05 (inactive). Further, the slope in assay [6] was 0.00566 (inactive).
On to `CCn1nccc1C(=O)Nc1cc(Cl)ccc1Cl`, for which the cell count in assay [1] is 633. The inhibition in assay [1] was 8.3% (inactive); in assay [3], 22.2% (inactive); in assay [7], 1.68% (inactive); in assay [8], 15.9% (inactive). In assay [2], the inhibition of aggregation was 6.7% (inactive). Also, the results for the nuclei count in assay [2] and in assay [3] were 57.3% and 106%, respectively. The fluorescence slope in assay [4] is -0.385 (inactive). Further, the NADPH fluorescence slope in assay [5] is -5e-05 (inactive). Moreover, the slope in assay [6] is 0.00378 (inactive).
Regarding `C=C(C)Cn1c(-c2ccccc2)nc2ccccc21`, in assay [1], the cell count worked out at 326. Moreover, the inhibition is -5.5% (inactive) in assay [1], -17.6% (inactive) in assay [3], 14.4% (inactive) in assay [7] and 2.46% (inactive) in assay [8]. Also, the inhibition of aggregation in assay [2] was -4.2% (inactive). Moreover, the nuclei count in assay [2] amounted to 113%; in assay [3], 104%. In assay [4], the fluorescence slope was -0.512 (inactive). In assay [5], the NADPH fluorescence slope was -5.5e-05 (inactive). Also, the slope in assay [6] was 0.00476 (inactive).
As for `O=C(OCCCCN1C(=O)c2ccccc2C1=O)c1n[nH]c2ccccc12`, the cell count in assay [1] was found to be 698. Moreover, the inhibition in assay [1] was 8.6% (inactive); in assay [3], -164% (inactive); in assay [7] it was 9.32% (inactive); in assay [8], -4.95% (inactive). Moreover, the inhibition of aggregation in assay [2] is 12.4% (inactive). In addition, the nuclei count in assay [2] was found to be 97%; in assay [3], 155%. The fluorescence slope in assay [4] was -0.543 (inactive). The NADPH fluorescence slope in assay [5] was -5.2e-05 (inactive). The slope in assay [6] was 0.00475 (inactive).
Take `Cc1cc(C)c2ccc(N)nc2c1O`: the cell count in assay [1] stood at 408. In addition, the inhibition in assay [1] is 0.1% (inactive); in assay [3], 41.6% (inactive); in assay [7] it was 21% (inactive); in assay [8], 29.8% (inactive). Also, in assay [2], the inhibition of aggregation was 22.6% (inactive). Further, the nuclei count in assay [2] was found to be 6.8%; in assay [3], 107%. The fluorescence slope in assay [4] is -0.462 (inactive). In addition, in assay [5], the NADPH fluorescence slope was -5e-05 (inactive). Moreover, the slope in assay [6] was 0.00457 (inactive).
With `COC(=O)C1=C(C)Nc2nnnn2C1c1cccs1` (centres undefined), the cell count in assay [1] amounted to 536. Moreover, the inhibition in assay [1] is -8.8% (inactive); in assay [3], -19.9% (inactive); in assay [7] it was 4.45% (inactive); in assay [8], 20.5% (inactive). Besides, in assay [2], the inhibition of aggregation was -0.9% (inactive). The values for the nuclei count in assay [2] and in assay [3] were 107% and 62.5%, respectively. Further, in assay [4], the fluorescence slope is -0.599 (inactive). Further, in assay [5], the NADPH fluorescence slope was -6.8e-05 (inactive). For the same compound, the slope in assay [6] is 0.0058 (inactive).
